According to article PMC4336329 (PLoS ONE, 2015):
Screen size: about 310,000 compounds; about 14,000 (4.5%) showed an effect of 50% or more. Effects have a minus sign here. This is one part of a sample in which strong results are shown more often than they occur.

What follows are compounds tested against human ether-à-go-go-related gene (hERG) potassium channel (human, UniProt Q12809) (assay: primary screen, population patch clamp on CHO cells stably expressing hERG; higher = less effect of the substance).
Sequence of human ether-à-go-go-related gene (hERG) potassium channel (Q12809 whole entry, looked up): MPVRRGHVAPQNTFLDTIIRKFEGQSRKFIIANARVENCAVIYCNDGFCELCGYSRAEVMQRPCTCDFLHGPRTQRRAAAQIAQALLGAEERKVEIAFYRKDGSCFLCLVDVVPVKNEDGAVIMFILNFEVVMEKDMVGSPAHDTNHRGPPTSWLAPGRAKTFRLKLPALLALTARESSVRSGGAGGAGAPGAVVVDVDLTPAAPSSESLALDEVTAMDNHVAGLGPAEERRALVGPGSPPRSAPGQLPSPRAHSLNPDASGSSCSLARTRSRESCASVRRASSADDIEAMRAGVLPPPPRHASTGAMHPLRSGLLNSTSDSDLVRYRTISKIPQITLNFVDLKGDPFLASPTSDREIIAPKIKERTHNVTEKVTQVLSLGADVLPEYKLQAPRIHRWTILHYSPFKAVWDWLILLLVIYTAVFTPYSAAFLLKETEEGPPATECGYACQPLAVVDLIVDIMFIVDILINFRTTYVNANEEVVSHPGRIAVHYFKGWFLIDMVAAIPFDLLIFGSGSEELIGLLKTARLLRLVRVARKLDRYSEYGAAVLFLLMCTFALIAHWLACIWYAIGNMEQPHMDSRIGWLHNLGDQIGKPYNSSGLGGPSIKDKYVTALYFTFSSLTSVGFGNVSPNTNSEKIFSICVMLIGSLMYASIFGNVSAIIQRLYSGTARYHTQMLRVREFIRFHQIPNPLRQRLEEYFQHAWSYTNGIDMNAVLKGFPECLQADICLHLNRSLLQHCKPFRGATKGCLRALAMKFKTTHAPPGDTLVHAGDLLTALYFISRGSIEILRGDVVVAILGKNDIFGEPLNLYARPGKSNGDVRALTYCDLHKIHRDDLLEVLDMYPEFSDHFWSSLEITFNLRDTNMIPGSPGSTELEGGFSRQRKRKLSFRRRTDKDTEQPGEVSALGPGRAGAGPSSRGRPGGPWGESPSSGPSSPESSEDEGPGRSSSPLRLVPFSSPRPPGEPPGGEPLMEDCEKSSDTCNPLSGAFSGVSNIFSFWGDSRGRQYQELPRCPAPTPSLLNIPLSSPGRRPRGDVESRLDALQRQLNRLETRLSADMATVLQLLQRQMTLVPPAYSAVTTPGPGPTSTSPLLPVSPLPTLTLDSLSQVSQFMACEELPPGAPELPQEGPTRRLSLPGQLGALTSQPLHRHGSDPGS
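Further: peak tail current of the secondary pulse compared with the same well before compound.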

| Structure (SMILES) | hERG current change (%, negative = inhibition) at 10uM [%] |
| --- | --- |
| CCN1CCN(C(CNS(=O)(=O)c2cccs2)c2cccnc2)CC1 (centres unmarked) | -61.4 |
| COc1ccc(S(=O)(=O)N2CCOCC2)cc1NC(=O)CC1CCCC1 | -6.2 |
| CN1CC(=O)N(CC(=O)Nc2ccc(Cl)c(C(F)(F)F)c2)C1=O | 8.97 |
| COc1cc(CN2CCN(CCCc3ccccc3)CC2CCO)cc(OC)c1 (centres unmarked) | -71.1 |
| COc1cc(OC)cc(-c2cc3nc(C)c(CCC(=O)O)c(C)n3n2)c1 | 26 |
| CNc1ccc(Oc2c(F)c(F)nc(F)c2F)cc1 | -0.34 |
| COC(=O)C1=C(C)NC(=S)N(C(C)=O)C1c1ccccc1 (centres unmarked) | -8.87 |
| CCn1c(SCC(=O)Nc2ccc(OC)cc2)nc2nc3c(cc2c1=O)COC(C)(C)C3 | -72.6 |
| CC(=O)N1N=C(c2cccc([N+](=O)[O-])c2)OC1c1ccc(Br)cc1 (centres unmarked) | -7.59 |
| C=CCN(C(=O)c1ccc(Cl)cc1)c1ccccc1C(=O)NCC(=O)O | 21.1 |
| Cc1ccc(NC(=O)c2ccc(CSc3nnnn3C)cc2)cc1 | -15.3 |
| O=C1CC(Sc2nnc(-c3ccccc3)o2)C(=O)N1c1ccccc1 (centres unmarked) | 3.12 |
| COc1ccc(C(=O)COC(=O)CCCC(=O)NC2CCCCC2)cc1 | 2.77 |
| Cc1cc(=O)oc2cc(OCC(=O)N3CCN(C(=O)C4COc5ccccc5O4)CC3)ccc12 (centres unmarked) | -53.6 |
| Cn1c(=O)c2c(nc(SCC(=O)O)n2Cc2cc3c(cc2Cl)OCO3)n(C)c1=O | 6.88 |
| CC1(C)c2ccccc2N(CC(N)=O)C12C=Cc1ccccc1O2 (centres unmarked) | -26 |
| Cc1ccnc2nc(C(=O)OCCOc3cccc(Br)c3)nn12 | -27.9 |
| COc1ccc2[nH]c(=O)c(CN(CCN3CCCC3)C(=O)Nc3ccccc3Cl)cc2c1 | -47.6 |
| CC(C)Cc1nc(SCc2cccnc2)c2c(=O)n(C)c(=O)n(C)c2n1 | -8.32 |
| OC(CNCc1ccccn1)c1ccccc1 (centres unmarked) | -3.94 |
| Cc1ccc2nc(N3CCN(C)CC3)c(C=O)c(=O)n2c1 | 5.3 |
| Cc1ccc(S(=O)(=O)NCCCNS(=O)(=O)c2ccc(C)cc2)cc1 | -17.9 |

| Structure (SMILES) | hERG current change (%, negative = inhibition) at 10uM [%] |
| --- | --- |
| O=C(NCCN1CCN(Cc2ccccc2)CC1)Nc1cc(Cl)cc(Cl)c1 | -75.2 |
| Cc1cc(N2CCN(c3nc(-c4ccccc4)cs3)CC2)c2ccccc2n1 | -23.3 |
| CCn1c(=O)c(C(=O)NNC(=O)c2cccc(Cl)c2)c(O)c2ccccc21 | 32.4 |
| CN(CCO)c1nc(N)c2c(N)nc3c(c2c1C#N)CC(=O)N3C1CCCC1 | -63.5 |
| CCOC(=O)c1c(CSc2ccccc2)n(C)c2ccc(O)cc12 | 21.3 |
| CCN(CC)CCCN=C(C)c1c(O)n(C2CCCCC2)c(=O)[nH]c1=O | -48.7 |
| CCN1CCN(C(c2cccs2)C(C)NC(=O)C(C)C)CC1 (centres unmarked) | 9.03 |
| O=C1NC2(CCc3ccccc32)C(=O)N1CCOc1ccc(Cl)cc1 (centres unmarked) | -29.8 |
| Cc1onc(-c2ccccc2)c1-c1nnc(CN2CCN(S(=O)(=O)c3ccccc3F)CC2)o1 | -28.4 |
| CC(C(=O)NCc1ccccn1)c1ccc([N+](=O)[O-])cc1 (centres unmarked) | -49.5 |
| Cc1ccc(CNC(=O)COC(=O)C2CCN(S(=O)(=O)c3cccs3)CC2)cc1 | -50.5 |
| COc1cc(SC)ccc1C(=O)OCc1nc2ccsc2c(=O)[nH]1 | -30.6 |
| CCOC(=O)C1CCCN(C(=O)c2ccc(-c3ccc([N+](=O)[O-])cc3)o2)C1 (centres unmarked) | -56.1 |
| CN(CC(=O)NCc1ccc(F)cc1)Cc1cccc(Cl)c1 | 4.92 |
| COc1ccc(S(=O)(=O)N2CCCCC2)cc1NC(=O)CSc1ncnc2ccccc12 | -51.2 |
| CC[C@]12CCCN3CCc4c(n(c5ccccc45)[C@@](O)(C(=O)OC)C1)[C@@H]32 | -80.9 |
| Nc1ccc(-n2cnc3cc([N+](=O)[O-])ccc32)cc1 | 1.35 |
| Cc1ccccc1-c1noc(N)c1C#N | 0.198 |
| CCOC(=O)C1CSC(CC(=O)Nc2ccc(OCC)cc2)C(=O)N1 (centres unmarked) | -5.69 |
| Cc1ccc(CNC(=O)CC(C)S(=O)(=O)c2ccc3c(c2)NC(=O)CO3)cc1 (centres unmarked) | -22.1 |
| O=C1CCC(=O)N1c1ccc(NC2CCN(Cc3ccccc3)CC2)c([N+](=O)[O-])c1 | 2.23 |
| Cc1ccc(NC(=O)CSc2ccc3nnc(-c4ccccn4)n3n2)cc1 | -44.2 |
